Data: PubChem BioAssay AID2762 (National Center for Advancing Translational Sciences (NCATS), 2010)
Results filed as inconclusive are left out. Calls of active or inactive are those of the source. The call rests on the fitted dose curve; in most records, active means well fitted inhibition curve with a large enough effect; inconclusive means small, poorly fitted or top-dose-only effect, or effect the other way; inactive means no such curve, though single readings can be large or run the other way.

Target: Nuclear receptor ROR-gamma (Mus musculus) (UniProt P51450)
Sequence (P51450 whole entry, looked up): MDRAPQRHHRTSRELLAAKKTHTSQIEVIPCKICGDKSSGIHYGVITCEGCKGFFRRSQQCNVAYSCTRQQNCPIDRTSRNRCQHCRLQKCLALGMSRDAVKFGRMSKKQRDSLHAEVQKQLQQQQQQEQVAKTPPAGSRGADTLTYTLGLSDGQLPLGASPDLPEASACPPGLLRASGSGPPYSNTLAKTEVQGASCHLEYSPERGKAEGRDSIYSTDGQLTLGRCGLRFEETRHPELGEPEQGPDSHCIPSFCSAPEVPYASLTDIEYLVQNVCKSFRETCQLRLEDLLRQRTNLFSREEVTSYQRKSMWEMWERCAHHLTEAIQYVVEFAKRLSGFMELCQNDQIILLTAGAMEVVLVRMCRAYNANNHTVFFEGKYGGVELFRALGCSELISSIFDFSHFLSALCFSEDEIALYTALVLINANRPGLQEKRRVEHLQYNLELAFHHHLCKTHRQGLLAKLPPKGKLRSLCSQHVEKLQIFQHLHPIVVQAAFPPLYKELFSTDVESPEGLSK
Assay: Concentration response confirmation assay for inhibitors of ROR gamma transcriptional activity
Details: Drosophila S2 Gal4-RORgamma UAS-luciferase, 20 h; series mostly up to 46.1 µM; activity change, negative = inhibition: at the top concentration
Description: NIH Molecular Libraries Probe Production Network [MLPCN] NIH Chemical Genomics Center [NCGC] MLPCN Grant: R03 DA026211-01 Assay Provider: Dan Littman, New York University Assay Overview: The retinoic acid-related orphan receptor (ROR) gamma is a transcription factor that has a central role in the differentiation of Th17 cells, a subset of T helper cells that secrete the inflammatory cytokines IL-17, IL-17F, and IL-22. Th17 cells have been implicated in graft versus host disease, autoimmune disease and asthma. ROR gamma is induced in naive T helper cells in the presence of TGF-beta combined with IL-6, IL-21, or IL-23, and thereafter directs the expression of the Th17 lineage cytokines. To study the mechanism of action of ROR gamma, an insect cell-based assay was screened. This Drosophila Schneider cell line was stably transfected with two vectors: a gene expressing a fusion of the Gal4 DNA binding domain and ROR gamma transactivation domain under the control of the metallothionine promoter and a Photinus luciferase reporter regulated by the Gal4 binding site enhancer, UAS. […] Small molecule inhibitors of ROR gamma activity are detected by a decrease in luciferase reporter activity.
Assay Protocol Summary: For screening, 600 cells in 4 uL/well were dispensed into white solid 1536-well plates (Grenier) using a solenoid-based dispenser. Following transfer of 23 nL compound or DMSO vehicle by a pin tool, the plates were incubated 1 hr at ambient temperature, and 1 uL/well copper sulfate (700 uM final concentration) was added. The plates were centrifuged 15 s at 1000 RPM and incubated 20 hr at ambient temperature. After addition of 1.5 uL Photinus luciferase detection reagent, the plates were incubated 10 min at ambient temperature and then read by an ViewLux (Perkin Elmer) to detect luminescence. Keywords: NIH Roadmap, MLPCN, MLI, MLSMR, qHTS, NCGC, qHTS, nuclear hormone receptor, retinoic acid-related orphan receptor, ROR gamma

Structure (SMILES)	Potency	activity change, negative = inhibition
CCOC(=O)C(C(=O)OCC)C(C(=O)OCC)N1CCOCC1 (stereo not given)	3.15 µM (active)	–
Clc1ccccc1/C=N/NC1=Nc2cccc3cccc1c23	0.199 µM (active)	–
CC(C)CC(=O)NS(=O)(=O)c1ccc(N)cc1	–	2.46% (inactive)
CCn1nc(C)c(CN2CCC(n3nccc3NC(=O)c3ccc4c(c3)OCO4)CC2)c1C	–	0.701% (inactive)
COC(=O)c1ccc(OCC(=O)c2ccc(O)cc2O)cc1	0.125 µM (active)	–
CCOC(=O)c1sc(NC(=O)c2cc3c(s2)CCC(C)C3)nc1C (stereo not given)	0.0996 µM (active)	–
O=S(=O)(c1ccc(NC(=S)N/N=C/c2ccc(Oc3ccccc3)cc2)cc1)N1CCOCC1	1.12 µM (active)	–
Cc1cccc(-c2nc3cc(NC(=O)C4CCCO4)ccc3o2)c1 (stereo not given)	0.396 µM (active)	–
Cc1cccc(-c2ocnc2C(=O)Nc2ccccc2NC(=O)c2ccccn2)c1	2.23 µM (active)	–
Cc1cc(NC(=O)CN2CCOCC2)n(-c2nc3ccccc3s2)n1	15.8 µM (active)	–
COc1ccc(-n2ncc(Cl)c(Cl)c2=O)cc1	8.88 µM (active)	–
CN(Cc1nc2ccccc2c(=O)[nH]1)Cc1nc2ccsc2c(=O)[nH]1	1.41 µM (active)	–
COc1ccc(/C=C/C(=O)NC(=S)NCC2CCCO2)cc1 (stereo not given)	11.2 µM (active)	–
Fc1cccc2sc(Nc3nnc(-c4ccco4)o3)nc12	1.99 µM (active)	–
O=c1oc2c3c(nn2c2ccccc12)CCCC3	–	-0.931% (inactive)
O=C(CCN1C(=O)/C(=C/c2ccccc2Cl)SC1=S)N1CCCC1	11.2 µM (active)	–
COc1ccc2nc(NC(=O)c3sc4nc(C)cc(C)c4c3N)sc2c1	0.0199 µM (active)	–
O=c1c2cc(Br)ccc2[nH]c(=S)n1Cc1cccnc1	11.2 µM (active)	–
Cc1cc(C)c2sc(NC(=O)c3ccc(N4C(=O)CCC4=O)cc3)nc2c1	0.0705 µM (active)	–
CCn1cc(C(=O)O)c(=O)c2cc(F)c(N3CCN(C(=S)NC(=O)c4ccccc4C)CC3)cc21	–	-24.2% (inactive)

Structure (SMILES)	Potency	activity change, negative = inhibition
O=C(COc1ccccc1Cl)NCCCN1CCOCC1	–	-9.29% (inactive)
NC(=O)/C=C/C(=O)Nc1ccc(Cl)cc1	8.88 µM (active)	–
COc1ccc2oc(=O)c(C(=O)Nc3ccccc3C)cc2c1	1.25 µM (active)	–
CCC(C)[C@H](NC(=O)NCc1ccco1)C(=O)O (stereo not given in full)	–	-9.58% (inactive)
O=C(Cn1c(=O)oc2ccc(Cl)cc21)Nc1ccon1	–	11.1% (inactive)
Cc1cc(-c2ccccc2)nc(N2CCC(C(=O)NCc3ccccc3Cl)CC2)n1	–	-6.36% (inactive)
Cc1ccc(-c2n[nH]c(=S)n2/N=C/C=C\c2ccccc2[N+](=O)[O-])cc1	–	-29.5% (inactive)
COc1ccc(OC)c(/C=C2\SC(=S)N(C(C(=O)O)c3ccccc3)C2=O)c1 (stereo not given)	–	13.7% (inactive)
O=C(/C=C/c1ccc(S(=O)(=O)N2CCOCC2)cc1)NC(=S)Nc1ccc(N2CCOCC2)cc1	9.96 µM (active)	–
Cc1nn(-c2ccccc2)c(C)c1C(=O)Nc1nnc(-c2ccco2)o1	0.996 µM (active)	–
Cc1cc(NC(=S)NC(=O)/C=C/c2ccc(S(=O)(=O)N3CCOCC3)cc2)ccc1Br	7.05 µM (active)	–
COc1ccc(OCC(=O)NNc2nc3ccccc3s2)cc1	14.1 µM (active)	–
CNc1cc(C(F)(F)F)nc(-c2ccccn2)n1	3.97 µM (active)	–
CCN1CCCc2cc(CN(CCN3CCOCC3)C(=S)Nc3ccccc3C)ccc21	9.96 µM (active)	–
COc1ccc(-c2cc(C(=O)NNC3=NCCC3)c3c(C)nn(-c4ccccc4)c3n2)cc1	4.45 µM (active)	–
Cc1cc(C)nc(-n2nc(C)cc2NC(=O)CNC(C)c2ccccc2)n1 (stereo not given)	6.28 µM (active)	–
O=C(NCC1CCCO1)C(C(=O)c1ccccc1)n1ccccc1=O (stereo not given)	–	-18.7% (inactive)
O=C1NC2=C(C(=O)CCC2)C(c2ccccc2)N1 (stereo not given)	–	2.63% (inactive)
CCc1ccc(-c2nc(CSCC(=O)NC3CC3)c(C)o2)cc1	3.97 µM (active)	–
COc1cccc(-c2cc(C(=O)N3CCc4ccccc4C3)[nH]n2)c1	–	10.3% (inactive)
